This is an account of results in PubChem BioAssay (NCATS).

Inconclusive results are not listed. Unmarked numbers belong to inactive results. Active and inactive are the calls of the source. The call rests on the fitted dose curve; in most records, active means well fitted inhibition curve with a large enough effect; inconclusive means small, poorly fitted or top-dose-only effect; inactive means flat fitted curve, though single readings scatter.
On the % scale 0 is the no-effect control and ±100 the full control effect; potency means the concentration at half of the fitted maximal effect.

Chain of Voltage-gated inwardly rectifying potassium channel KCNH2 (Homo sapiens) (Q12809 whole entry, looked up): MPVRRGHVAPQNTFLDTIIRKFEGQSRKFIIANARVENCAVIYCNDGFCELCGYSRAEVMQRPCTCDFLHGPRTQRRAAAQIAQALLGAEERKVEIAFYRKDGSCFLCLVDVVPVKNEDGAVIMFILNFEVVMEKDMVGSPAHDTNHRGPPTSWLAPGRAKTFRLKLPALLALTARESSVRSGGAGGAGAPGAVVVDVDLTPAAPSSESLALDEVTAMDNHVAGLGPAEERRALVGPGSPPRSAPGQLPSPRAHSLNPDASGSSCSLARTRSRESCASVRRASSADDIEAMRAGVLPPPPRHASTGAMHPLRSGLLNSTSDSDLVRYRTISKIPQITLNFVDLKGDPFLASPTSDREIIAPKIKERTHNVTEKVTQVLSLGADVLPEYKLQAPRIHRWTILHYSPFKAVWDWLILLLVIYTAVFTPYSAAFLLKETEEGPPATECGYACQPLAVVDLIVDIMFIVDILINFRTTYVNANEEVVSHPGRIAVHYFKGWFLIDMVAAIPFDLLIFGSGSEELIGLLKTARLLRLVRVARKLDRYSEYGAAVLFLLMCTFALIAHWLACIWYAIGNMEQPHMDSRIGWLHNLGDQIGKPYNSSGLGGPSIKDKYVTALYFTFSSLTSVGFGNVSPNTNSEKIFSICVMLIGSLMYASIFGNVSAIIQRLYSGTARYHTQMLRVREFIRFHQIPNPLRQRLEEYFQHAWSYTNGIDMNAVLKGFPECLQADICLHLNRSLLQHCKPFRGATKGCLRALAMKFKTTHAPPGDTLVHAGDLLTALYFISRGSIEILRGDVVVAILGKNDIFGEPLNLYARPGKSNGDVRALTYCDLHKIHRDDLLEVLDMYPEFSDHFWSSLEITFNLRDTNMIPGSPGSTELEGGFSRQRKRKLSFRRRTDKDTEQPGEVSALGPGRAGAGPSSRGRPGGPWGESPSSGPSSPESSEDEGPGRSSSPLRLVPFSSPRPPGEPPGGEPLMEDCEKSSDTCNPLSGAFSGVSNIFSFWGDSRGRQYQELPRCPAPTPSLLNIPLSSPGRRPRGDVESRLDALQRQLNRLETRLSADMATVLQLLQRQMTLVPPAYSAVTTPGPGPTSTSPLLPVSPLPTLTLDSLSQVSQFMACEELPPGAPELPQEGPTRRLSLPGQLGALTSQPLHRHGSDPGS

This assay addresses Voltage-gated inwardly rectifying potassium channel KCNH2 (Homo sapiens) (UniProt Q12809). The assay can be described thus: qHTS Assay for Small Molecule Inhibitors of the Human hERG Channel Activity (AID 588834).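 Further: lower thallium flux fluorescence means stronger hERG block; nearly all actives have a fitted effect of over 50% in size.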 On activity change, negative = inhibition: top concentration of the series differs between compounds. The note with it: U2OS BacMam hERG, FluxOR thallium flux fluorescence; series mostly up to 92.2 µM; activity change, negative = inhibition: at the top concentration. In short, it runs like this:
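Kinetic FDSS fluorescence; U2OS + hERG BacMam (~100 virus particles/cell); FluxOR Tl+ flux; ~10 min cpd; AC50 (Hill).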
For `CCNc1nc(Cl)nc(NC(C)C)n1`, the “activity change, negative = inhibition” value is -15%.

With `ClC1=C(Cl)C2(Cl)C3C4CC(C5OC45)C3C1(Cl)C2(Cl)Cl` (configuration not stated), the Potency is 35.5 µM (active).

Turning to `CCOCN(C(=O)CCl)c1c(C)cccc1CC`, the “activity change, negative = inhibition” value was 6.2%.

Consider `O=C(O)COc1ccc(Cl)cc1Cl`, for which the Potency entry was “inactive”.

As to `COC(=O)NC(=S)Nc1ccccc1NC(=S)NC(=O)OC`, the “activity change, negative = inhibition” value was 8.5%.

On to `C/C=C/c1ccc2c(c1)OCO2`, for which the “activity change, negative = inhibition” value was -13.5%.

For the compound `COP(=S)(OC)Oc1ccc([N+](=O)[O-])cc1`, the “activity change, negative = inhibition” value is -3.62%.

Take `O=S1OCC2C(CO1)C1(Cl)C(Cl)=C(Cl)C2(Cl)C1(Cl)Cl` (configuration not stated): the Potency was 28.2 µM (active).

Regarding `C=CCc1ccc(OC)cc1`, the “activity change, negative = inhibition” value was -14.1%.

Consider `CNC(=O)O/N=C/C(C)(C)SC`, for which the “activity change, negative = inhibition” value was 2.75%.

As to `c1ccc(N=Nc2ccccc2)cc1`, the “activity change, negative = inhibition” value was -25.2%.

As for `CCc1cccc(CC)c1N(COC)C(=O)CCl`, the “activity change, negative = inhibition” value was 1.37%.
